This is an account of results in PubChem BioAssay AID588475 (Sanford-Burnham Center for Chemical Genomics, 2011).

Molecules are shown by their SMILES. Hit rate of the full screen: of about 350,000 compounds, about 2,100 (0.6%) were called active. Shown is part of a subset that was picked to be rich in actives. A number with no mark means an inactive call.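 How the source made its calls: active means inhibition of the ligand-induced calcium signal above about 50% at the single tested concentration (limit read from the data); inactive means the rest.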

This assay is described as follows: blockers of CRF-evoked CRF-R2/CRF-BP calcium response – cell-based, HEK293, calcium dye fluorescence, uHTS, primary screen (AID 588475). Conditions: CRF-induced calcium fluorescence, at 11.8 µM, hits give high values.
The inhibition is the change of the read-out against control, counted positive when it falls. On to `CCc1nnc(NC(=O)CSc2nnnn2-c2cccc(C(C)=O)c2)s1`, for which the inhibition was 54.4% (active).

In the case of `CC1CC(C)CN(C(=O)CCNC(=O)Cn2cnc3ccccc3c2=O)C1` (stereo not given), the inhibition is -2.21%.

Regarding `COc1ccc(NC2CC(=O)N(C)C2=O)cc1` (stereo not given), the inhibition was 20.5%.

On to `O=C(Nc1cccn(Cc2c(Cl)cccc2Cl)c1=O)c1ccc(Cl)cc1`, for which the inhibition was -7%.

In the case of `Cc1nc2ccc(NC(=O)c3cccc(S(=O)(=O)N4CCOCC4)c3)cc2s1`, the inhibition is 116% (active).

In the case of `COc1ccc(CCn2c(NN=C3CCCC3)nc3c2c(=O)[nH]c(=O)n3C)cc1`, the inhibition was -0.67%.

As for `Cc1nn(-c2ccccc2)c(Cl)c1/C=C/C(=O)c1ccc(O)cc1`, the inhibition is 57.7% (active).

Consider `CCOC(=O)C(CC)/C(C)=N\NC(=O)c1cccc(C)c1` (stereo not given), for which the inhibition was 89% (active).

In the case of `FC(F)(F)Oc1ccc(NC(=S)NCc2ccccc2)cc1`, the inhibition was 44.6%.

In the case of `COc1ccc(C(=O)NCCNc2ccc([N+](=O)[O-])cn2)cc1`, the inhibition is 3.69%.

In the case of `CC(=O)NNC1=Nc2ccccc2N(C)C(C)C1` (stereo not given), the inhibition was 19%.

With `O=C1/C(=C/c2ccc(F)cc2)SC(=S)N1CCCC(=O)N1CCCCC1CCO` (stereo not given), the inhibition is -17.3%.

For the molecule `COc1ccc(Cl)cc1NC(=O)CNc1ccccc1F`, the inhibition is 61.7% (active).

In the case of `CCOC(=O)/C(C#N)=C\c1c(C)cc(C)c(COC(C)=O)c1C`, the inhibition is 3.93%.

In the case of `CCCNS(=O)(=O)c1ccc(CCC(=O)N2CCCC2)cc1`, the inhibition was 0.99%.

As for `CC(O)c1ccc(OCCN(C)c2ccccn2)cc1` (stereo not given), the inhibition is -5.71%.

Consider `COc1ccc(/C=C2/CCCc3ccccc3C2=O)cc1`, for which the inhibition was 4.03%.

As to `COc1ccccc1C(=O)Nc1ccccc1C(=O)Nc1ccccc1`, the inhibition is 6.12%.

For the molecule `CCOc1cc(C2C(C(=O)OC)=CN(C3CCCC3)C=C2C(=O)OC)cc(Br)c1O`, the inhibition was 50.2% (active).

Consider `CCOc1ccc(NC(=O)Nc2cc(C)on2)cc1`, for which the inhibition is -27.8%.

As for `CC1=CC(=C(C#N)c2nc3ccccc3s2)C=C(C)N1c1ccc(F)cc1F`, the inhibition is -130%.

In the case of `O=C(O)c1ccc(/C=N/NC(=S)NCc2ccccc2)cc1`, the inhibition is 3.62%.

For `COc1cc(C2C(C(=O)Nc3ccc(F)cc3)=C(C)Nc3nc(CCCO)nn32)cc(OC)c1OC` (stereo not given), the inhibition is 5.65%.

As to `Cn1cc(S(=O)(=O)N2CCN(c3ccc(F)cc3)CC2)c(=O)n(C)c1=O`, the inhibition is -4.51%.

Take `CC1C(=O)Nc2ccccc2N1C(=O)c1ccc(F)cc1F` (stereo not given): the inhibition was 16%.

Take `O=C(C1CC(=O)N(c2ccc(Br)cc2)C1)N1CCCC1` (stereo not given): the inhibition is 76.7% (active).

As to `CC(C)(C)c1ccc(/C=C2\SC(=O)N=C2N)cc1`, the inhibition was 9.93%.

As to `O=C(CNCc1ccc(F)cc1)Nc1ccccc1-c1ccccc1`, the inhibition was -15%.

In the case of `CCOc1cccc(=O)c2c(C)n(CC3CCCO3)c(C)c12` (stereo not given), the inhibition was -12.3%.

Take `CNC(=O)/C(=C\C=C\c1ccccc1)NC(=O)c1ccc([N+](=O)[O-])cc1`: the inhibition was 4.28%.

Regarding `Cc1c(C(=O)OCC(=O)N(CCC#N)c2ccccc2)oc2c1ccc1ccccc12`, the inhibition was -18.4%.

As to `CC(NC(=O)COC(=O)C1CCN(S(=O)(=O)c2ccccc2C(F)(F)F)CC1)c1ccccc1` (stereo not given), the inhibition was -1.56%.

Turning to `Cc1[nH]n(-c2cccc(Cl)c2)c(=O)c1-c1ccc(Cl)cc1`, the inhibition was 50.6% (active).

On to `O=C(O)C1=C(C(=O)O)C2CCC1C2`, for which the inhibition was 17.1%.

As for `O=C1N=C(N2CCc3ccccc3C2)S/C1=C\c1ccc(O)cc1`, the inhibition is 16.8%.

`Cc1ccc(NC(=O)NC2CCCCC2)cc1S(=O)(=O)N1CCOCC1`: the inhibition is 5.45%.

As for `CCOC(=O)c1cc2occc2n1CC(=O)NC1CCC(C)CC1` (stereo not given), the inhibition was 4.37%.

`Cc1ccccc1-n1c(SCC(=O)Nc2cccc3ccccc23)nc(O)cc1=O`: the inhibition is -4.41%.

On to `C/C(=N/NC(=O)CSc1ccccn1)c1ccc([N+](=O)[O-])cc1`, for which the inhibition was 1.41%.

With `COC(C[C@@H](O)C[C@H](O)[C@H](C)OCc1ccccc1)OC`, the inhibition was 10.3%.

Turning to `Cc1cc(C)c2nc3nc(C)cc(C)c3c(N)c2c1`, the inhibition is 90.7% (active).

Take `CCCOc1cccc(C(=O)Nc2nnn(CCC)n2)c1`: the inhibition is -20.2%.

Take `NC(=O)C1(N2CCCCC2)CCN(C2CC(=O)N(Cc3ccc(N4CCCC4=O)cc3)C2=O)CC1` (stereo not given): the inhibition is -8.44%.

For `COc1cc(C2C(C#N)=C(N)Oc3n[nH]c(-c4ccccn4)c32)cc(OC)c1OC` (stereo not given), the inhibition was 52.2% (active).

`O=C1c2cccc3c([N+](=O)[O-])ccc(c23)C(=O)N1CC1CCCO1` (stereo not given): the inhibition was 87.2% (active).

With `CCN(CC)C(=O)CSc1ncnc2c1cnn2-c1ccccc1`, the inhibition was 55.8% (active).

For the molecule `O=C(O)CSCC(=O)Nc1ccc(C(F)(F)F)cc1`, the inhibition was -14.8%.

`CCCCN(CC)CCNC(=O)CCNC(=O)Cn1ccc2ccccc2c1=O`: the inhibition is -0.99%.

For the molecule `CN(Cc1ccc(CNC[C@H]2O[C@@H](n3cnc4c(N)ncnc43)[C@H](O)[C@@H]2O)o1)S(C)(=O)=O`, the inhibition was 15.6%.

For `COc1ccc(CCNC(=O)c2nnc(CS(=O)(=O)c3ccccc3)o2)cc1OC`, the inhibition is -36.1%.

Turning to `CCOc1ccc(NC(=S)NC(=O)/C=C/c2ccc(OC)cc2)c([N+](=O)[O-])c1`, the inhibition is -8%.

As for `CCOc1cc(/C=N/NC(=O)OC)ccc1OCCSc1ccc(Cl)cc1`, the inhibition is -13.1%.

On to `Cc1cc(C)cc(C(=O)NC(CC(N)=O)c2ccc(N3CCC(N4CCCCC4)CC3)c([N+](=O)[O-])c2)c1` (stereo not given), for which the inhibition is 14.9%.

As to `COc1ccc(S(=O)(=O)N2CCN(C(=O)c3cccs3)CC2)cc1OC`, the inhibition was 22.7%.

Regarding `Cc1cnc(C(=O)N2CCCC(N3CCN(c4ccccc4F)CC3)C2)cn1` (stereo not given), the inhibition was 14.5%.

As for `NC(N)=N/N=C/c1ccc(OCc2ccc(Cl)cc2Cl)cc1`, the inhibition was -68.7%.

With `S=c1[nH]nc(-c2ccc(Cl)cc2)n1CC1CCCO1` (stereo not given), the inhibition was 19%.

For the molecule `CC(C)c1cc(C(=O)N(C)C2CCCN(Cc3ccccc3F)C2)n(C)n1` (stereo not given), the inhibition was -12.1%.

With `CS(=O)(=O)N(Cc1nc2sc3c(c2c(=O)[nH]1)CCCC3)C1CCCCC1`, the inhibition was -0.95%.

For `CCNC(=O)NNC(=O)C1CC(c2cccs2)=NO1` (stereo not given), the inhibition is 0.63%.
